Data: PubChem BioAssay AID485297 (National Center for Advancing Translational Sciences (NCATS), 2010)
The whole screen tested about 320,000 compounds, of which about 9,100 (2.8%) were called active. Another 3% or so got no clear call; they are omitted. Calls come from the whole dose curve; as a rule, active = well fitted activation curve with a large enough effect; inconclusive = small, poorly fitted or top-dose-only effect; inactive = no such curve, though single readings can be large or run the other way. Shown is part of a subset that was picked to be rich in actives.

Assay: qHTS Assay for Rab9 Promoter Activators; note: nearly all actives have a fitted effect of over 60% in size; for activation, negative = inhibition: % of control where 0% means no effect
Settings: Huh7 Rab9 promoter-luciferase reporter, luminescence, 24 h; series mostly up to 9.22 µM; activation, negative = inhibition: at the top concentration
Method in brief: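 Measured in stably transfected Huh7 cells bearing a Rab9 promoter–luciferase construct: 24 h compound treatment at 37 °C, followed by luminescence detection.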
Potency is the fitted concentration of half-maximal effect.

activation, negative = inhibition, inactive:
CCCN(CCC)CC(O)COc1ccccc1C(=O)Nc1ccccc1 (stereo not given) 6.94%, Cc1ccc(C(=O)Nc2c(C#N)c(C)c(C)n2Cc2ccccc2)cc1 2.99%, Cc1cc(=O)oc2cc(NC(=O)C(C)Oc3ccccc3)ccc12 (stereo not given) -2.66%, CC(C)C(=O)Nc1ccc2oc(=O)ccc2c1 -3.96%, CC1(C)O[C@@H]2[C@H](O1)[C@@H](CO)O[C@H]2n1c(N2CCCCC2)nc2c(N)ncnc21 1.48%, Cc1cc(-c2n[nH]c(=S)n2/N=C/C(Br)=C/c2ccccc2)n[nH]1 8.77%, Fc1ccccc1/C=N/n1c(-c2cccnc2)n[nH]c1=S -6.18%, O=C(NCc1ccco1)c1cccn2c(=O)c3c4c(sc3nc12)CCCC4 0.504%, Cn1c(=O)n(Cc2ccco2)c(=N)c2c3c(sc21)CCCC3 -5.28%, CCOC(=O)N1CCN(S(=O)(=O)c2ccc3c(c2)C(C)C(=O)N3)CC1 (stereo not given) -0.385%, CC(C)N(C(=O)CN1CCN(S(=O)(=O)c2ccc(Br)s2)CC1)C(C)C -4.44%, COc1cc(C(=O)NNC(=O)CN2C(=O)NC3(CCCC3)C2=O)cc(OC)c1OC 3.35%, COC(=O)c1c(NC(C)=O)sc(C(=O)Nc2ccccc2OC)c1C -3.82%, CCOC(=O)c1sc(NC(=O)COc2ncnc3ccccc23)c(C(=O)OCC)c1C -4.6%, Cc1ccc(NC(=O)CCC(=O)N2CCC(c3ccccc3)=N2)cc1S(=O)(=O)N1CCCCC1 -0.345%, CCN(CC)C(=O)c1nc[nH]c1C(=O)N(C)Cc1ccccc1 -4.32%, Cc1nnc(SCc2nc3ccccc3nc2C)s1 -2.17%, CCOC(=O)N1CCN(Cc2nc(N)nc(Nc3ccc(C)cc3)n2)CC1 0.165%, CC(=NCc1ccco1)C1=C(O)c2ccccc2C1=O 27.3%, O=C(/C=C/c1ccc(Cl)cc1)Nc1ccc(S(=O)(=O)Nc2ncccn2)cc1 -0.0735%, COc1ccccc1N1CCN(C(=O)Cn2nnc(-c3cccs3)n2)CC1 -2.68%, CNC(=O)C1CC(=O)N(c2ccc(OCC(=O)Nc3ccccc3C)cc2)C1 (stereo not given) 5.32%, N#Cc1nc(-c2cccc3ccccc23)oc1N -15.2%, O=C(/C=C/NCc1ccc(F)cc1)c1ccccc1 4.92%, CCS(=O)(=O)Nc1cccc(-c2cc(-c3ccccc3)c3cc(C)ccc3n2)c1 -3.65%, Cc1cc(N2CCOCC2)nc(-c2ccc(Br)cc2)n1 1.71%, Cc1cc(C)cc(OCC(=O)OCC(=O)NC2CCCC2)c1 0.384%, C/C(N)=C(/C#N)C(=O)COC(=O)CNS(=O)(=O)c1ccc(C)cc1 14.1%, Cc1ccc(C)c(NC(=O)CSc2nc3c(oc4ccccc43)c(=O)n2-c2ccccc2)c1 1.35%, CN(c1ccccc1)S(=O)(=O)c1ccc(Cl)c(C(=O)NCCc2c[nH]c3ccccc23)c1 -1.2%, CN(C)/C=C(/C(=O)c1ccc(Cl)c(Cl)c1)c1nnnn1-c1ccccc1 -1.69%, Cc1cc2oc(C(=O)Nc3c(C)n(C)n(-c4ccccc4)c3=O)c(C)c2cc1Cl -5.97%, CC(=O)Nc1ccc(NC(=O)CCN2C(=O)C3CC=CCC3C2=O)cc1 (stereo not given) -1.96%, O=C(NC1CC1)c1ccc2c(c1)NC(=O)c1ccccc1S2 0.355%, CCOc1ccc(NC(=S)N2CCC(NC(=O)c3ccccc3)CC2)cc1 1.98%, CC(C)OCCCNC(=S)N1CCC(C(=O)c2ccc3c(c2)OCCO3)CC1 -2.99%, COc1ccc(NS(=O)(=O)c2cccc(C(=O)NCCc3ccc(S(N)(=O)=O)cc3)c2)cc1 -6.22%, Cc1ccc(S(=O)(=O)NCC(=O)Nc2ccc3c(c2)OCCO3)cc1 0.138%, CCCCCN1CC(O)=C(c2nc(-c3ccc(Cl)cc3)cs2)C1=N -1.52%, COc1cccc(-c2noc(C3CCCN(C(=O)c4ccc(F)cc4)C3)n2)c1 (stereo not given) 6.6%, CC(C)(C)C(=O)CSc1ccc(S(=O)(=O)N2CCCC2)cn1 11%, CS(=O)(=O)N1CCN(c2cccc(Cl)n2)CC1 -4.47%, COc1cc(OC)cc(-c2nc(=S)n3ccsc3n2)c1 17.6%, O=C(COC(=O)C1CC2CCCC(C1)C2=O)NC(=O)c1ccccc1 (stereo not given) 17.8%, CC(=O)c1sc(NC(=O)CCN2C(=O)C3CC=CCC3C2=O)nc1-c1ccccc1 (stereo not given) 2.81%, COc1ccc(S(=O)(=O)N2CCOCC2)cc1NC(=O)CC1CC2CCC1C2 (stereo not given) -6.07%, CSCCC(NC(=O)c1ccco1)C(=O)NCCc1ccc(F)cc1 (stereo not given) 8.75%, CC[C@H](C)C(=O)N[C@H]1CCCN1C(=O)/C=C/c1ccccc1 -2.26%, Cc1ccc(/C=N/NC(=O)c2sccc2OCc2ccc(F)cc2)cc1 -11.5%, O=C(Nc1cccc(CCc2ccccn2)c1)c1ccc(Cl)cc1 -8.69%, CC(C)N(C(=O)CSc1nnc(NC2CC2)s1)c1ccccc1 -5.19%, Cc1cccc(NC(=O)c2ccccc2NC(=O)C(C)(C)C)n1 -0.972%, CC(=O)c1ccc(NC(=O)CSC(=S)N2CCCC2)cc1 12.2%, O=C(NCc1ccncc1)c1cccc(NS(=O)(=O)c2ccc(F)c(F)c2)c1 -4.59%, CC(NC(=O)Nc1ccc2c(c1)OCO2)c1ccncc1 (stereo not given) -3.45%

Potency, active:
CCC(=O)Nc1sc(C(=O)Nc2ccccc2)c(C)c1C(=O)OC 0.891 µM, CCOc1ccc(OCc2cccc(C(=O)N(CC)CC)c2)cc1 0.141 µM, O=C(O)c1cccc(NC(=S)N/N=C/c2c[nH]c3ccccc23)c1 3.55 µM, COc1ccc(-c2cn3ccc(C)cc3n2)cc1 0.112 µM, COCCn1c(C)cc(C2=NNC(=Nc3ccc(F)cc3)SC2)c1C 3.55 µM, O=C(Nc1ccn(Cc2ccccc2)n1)c1cccc(F)c1 1.41 µM, CC(c1ccccn1)N(C)C(=O)c1ccc2nc(Cc3cccc(Cl)c3)oc2c1 (stereo not given) 3.98 µM, O=C(c1ccc(F)cc1)n1c(=S)nc2ccccn21 0.891 µM, O=S(=O)(Nc1ccc2nc(N3CCOCC3)sc2c1)c1ccccc1 2.82 µM, Cn1c(=O)c(C(=O)Nc2ncccn2)c(O)c2ccccc21 3.16 µM, COC(=O)CNS(=O)(=O)c1ccc(Cc2ccc(S(=O)(=O)NCC(=O)OC)cc2)cc1 1.26 µM, CCOC(=O)c1c(C)[nH]c(C2=NNC(=NC(C)COC)SC2)c1C (stereo not given) 1.58 µM, Fc1ccc2nc(N3CCCCC3)sc2c1 0.891 µM, Oc1ccccc1-c1cc(-c2ccc(Cl)cc2)n[nH]1 2.51 µM, C=CCNc1cnn(-c2ccc(C)cc2)c(=O)c1Cl 3.55 µM
